Columns and labels:
U-2932 [1] = assay: growth inhibition by drug alone (1 - RLU/untreated control) (fraction); higher = stronger inhibition; conditions: 177Lu-lilotomab satetraxetan 0 ug/ml
Method in brief: (§1)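 Compound doses on the pre-printed Selleck Cambridge Cancer Compound library plates were 10/100 nM for RIVA cells and 10/1,000 nM for U-2932 cells, seeded at 3,000 cells/well. Before seeding, cells were washed after 18 h with or without a radiolabelled anti-CD37 antibody conjugate (~600 MBq/mg; 0.5 µg/ml RIVA, 1 µg/ml U-2932). Growth inhibition was derived from RealTime-Glo luminescence relative to untreated no-drug control wells. Readings were taken daily starting on day 3, each after 1 h at 37°C, and each well's RLU was divided by the mean of 48 such wells per plate and subtracted from 1.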

RIVA [2] = assay: as above; conditions: 177Lu-lilotomab satetraxetan 0 ug/ml
Method in brief: as §1

U-2932 [3] = assay: growth inhibition by drug plus 177Lu-lilotomab satetraxetan (1 - RLU/untreated control) (fraction); higher = stronger inhibition; conditions: 177Lu-lilotomab satetraxetan 1 ug/ml
Method in brief: as §1

RIVA [4] = assay: as above; conditions: 177Lu-lilotomab satetraxetan 0.5 ug/ml
Method in brief: as §1

Row | Structure (SMILES) | growth inhibition by drug alone (U-2932 [1]; 10 nM, time (day): 3) | growth inhibition by drug alone (U-2932 [1]; 10 nM, time (day): 4) | growth inhibition by drug alone (U-2932 [1]; 10 nM, time (day): 5) | growth inhibition by drug alone (U-2932 [1]; 10 nM, time (day): 6) | growth inhibition by drug alone (U-2932 [1]; 1000 nM, time (day): 3) | growth inhibition by drug alone (U-2932 [1]; 1000 nM, time (day): 4) | growth inhibition by drug alone (U-2932 [1]; 1000 nM, time (day): 5) | growth inhibition by drug alone (U-2932 [1]; 1000 nM, time (day): 6) | growth inhibition by drug alone (RIVA [2]; 10 nM, time (day): 3) | growth inhibition by drug alone (RIVA [2]; 10 nM, time (day): 4) | growth inhibition by drug alone (RIVA [2]; 10 nM, time (day): 5) | growth inhibition by drug alone (RIVA [2]; 10 nM, time (day): 6) | growth inhibition by drug alone (RIVA [2]; 100 nM, time (day): 3) | growth inhibition by drug alone (RIVA [2]; 100 nM, time (day): 4) | growth inhibition by drug alone (RIVA [2]; 100 nM, time (day): 5) | growth inhibition by drug alone (RIVA [2]; 100 nM, time (day): 6) | growth inhibition by drug plus 177Lu-lilotomab satetraxetan (U-2932 [3]; 10 nM, time (day): 3) | growth inhibition by drug plus 177Lu-lilotomab satetraxetan (U-2932 [3]; 10 nM, time (day): 4) | growth inhibition by drug plus 177Lu-lilotomab satetraxetan (U-2932 [3]; 10 nM, time (day): 5) | growth inhibition by drug plus 177Lu-lilotomab satetraxetan (U-2932 [3]; 10 nM, time (day): 6) | growth inhibition by drug plus 177Lu-lilotomab satetraxetan (U-2932 [3]; 1000 nM, time (day): 3) | growth inhibition by drug plus 177Lu-lilotomab satetraxetan (U-2932 [3]; 1000 nM, time (day): 4) | growth inhibition by drug plus 177Lu-lilotomab satetraxetan (U-2932 [3]; 1000 nM, time (day): 5) | growth inhibition by drug plus 177Lu-lilotomab satetraxetan (U-2932 [3]; 1000 nM, time (day): 6) | growth inhibition by drug plus 177Lu-lilotomab satetraxetan (RIVA [4]; 10 nM, time (day): 3) | growth inhibition by drug plus 177Lu-lilotomab satetraxetan (RIVA [4]; 10 nM, time (day): 4) | growth inhibition by drug plus 177Lu-lilotomab satetraxetan (RIVA [4]; 10 nM, time (day): 5) | growth inhibition by drug plus 177Lu-lilotomab satetraxetan (RIVA [4]; 10 nM, time (day): 6) | growth inhibition by drug plus 177Lu-lilotomab satetraxetan (RIVA [4]; 100 nM, time (day): 3) | growth inhibition by drug plus 177Lu-lilotomab satetraxetan (RIVA [4]; 100 nM, time (day): 4) | growth inhibition by drug plus 177Lu-lilotomab satetraxetan (RIVA [4]; 100 nM, time (day): 5) | growth inhibition by drug plus 177Lu-lilotomab satetraxetan (RIVA [4]; 100 nM, time (day): 6)
1 | NC(=O)c1ccc(I)c([N+](=O)[O-])c1 [Iniparib (BSI-201)] | -0.0132 | -0.0395 | -0.0441 | -0.012 | -0.105 | -0.0771 | -0.0716 | -0.0297 | -0.235 | -0.257 | -0.288 | -0.389 | -0.378 | -0.352 | -0.395 | -0.471 | -0.0638 | -0.00415 | 0.0467 | 0.129 | -0.0685 | -0.00507 | 0.0384 | 0.191 | 0.437 | 0.491 | 0.504 | 0.513 | 0.436 | 0.495 | 0.516 | 0.523
2 | C[C@@H](N)[C@H]1CC[C@H](C(=O)Nc2ccncc2)CC1 | -0.00242 | -0.0313 | -0.0598 | -0.119 | -0.0269 | -0.0273 | -0.115 | -0.0522 | -0.062 | -0.109 | -0.134 | -0.231 | -0.413 | -0.366 | -0.399 | -0.522 | -0.0365 | 0.0334 | 0.0633 | 0.082 | -0.014 | 0.0434 | 0.0766 | 0.194 | 0.59 | 0.588 | 0.605 | 0.619 | 0.339 | 0.452 | 0.463 | 0.469
3 | CCC(C)n1ncn(-c2ccc(N3CCN(c4ccc(OCC5COC(Cn6cncn6)(c6ccc(Cl)cc6Cl)O5)cc4)CC3)cc2)c1=O (centres undefined) [Itraconazole (Sporanox)] | 0.0829 | 0.0704 | 0.0582 | -0.11 | 0.0952 | 0.087 | 0.0678 | -0.00563 | -0.0197 | 0.0654 | -0.0473 | -0.325 | -0.037 | 0.0162 | 0.00541 | -0.0886 | 0.0224 | 0.0823 | 0.142 | 0.126 | 0.102 | 0.147 | 0.188 | 0.311 | 0.61 | 0.642 | 0.66 | 0.668 | 0.407 | 0.522 | 0.541 | 0.559
4 | CC(C)C[C@H](NC(=O)CNC(=O)c1cc(Cl)ccc1Cl)B(O)O | -0.0591 | -0.0376 | 0.0132 | 0.111 | 0.983 | 0.984 | 0.984 | 0.985 | -0.217 | -0.196 | -0.201 | -0.298 | 0.177 | 0.166 | 0.0904 | -0.0331 | -0.0412 | -0.00704 | 0.027 | 0.197 | 0.984 | 0.985 | 0.985 | 0.987 | 0.38 | 0.491 | 0.522 | 0.525 | 0.656 | 0.686 | 0.668 | 0.59
5 | O=C(O)CCc1ccc(NCc2cccc(Oc3ccccc3)c2)cc1 | -0.00379 | -0.0257 | -0.0189 | -0.0582 | -0.0179 | -0.0506 | -0.13 | -0.129 | -0.138 | -0.183 | -0.212 | -0.37 | -0.259 | -0.306 | -0.351 | -0.547 | -0.0541 | 0.038 | 0.0596 | 0.0671 | -0.0069 | 0.0299 | 0.0402 | 0.126 | 0.476 | 0.546 | 0.562 | 0.557 | 0.432 | 0.527 | 0.552 | 0.561
6 | CN(C)C[C@@H]1CCn2cc(c3ccccc32)C2=C(C(=O)NC2=O)c2cn(c3ccccc23)CCO1 | 0.148 | 0.0748 | 0.0024 | -0.0699 | 0.292 | 0.306 | 0.226 | 0.249 | 0.0588 | 0.0867 | -0.0102 | -0.214 | 0.041 | 0.0997 | 0.0496 | -0.0383 | 0.0704 | 0.125 | 0.141 | 0.173 | 0.448 | 0.48 | 0.458 | 0.49 | 0.423 | 0.561 | 0.581 | 0.582 | 0.462 | 0.539 | 0.554 | 0.545
7 | Nc1cccc2c1CN(C1CCC(=O)NC1=O)C2=O (centres undefined) [Lenalidomide] | 0.0697 | 0.0182 | -0.0235 | 0.0966 | 0.122 | 0.186 | 0.18 | 0.309 | -0.0108 | -0.0398 | -0.0471 | -0.0439 | -0.101 | -0.141 | -0.183 | -0.226 | 0.069 | 0.101 | 0.148 | 0.257 | 0.215 | 0.263 | 0.303 | 0.434 | 0.534 | 0.564 | 0.587 | 0.589 | 0.428 | 0.481 | 0.499 | 0.508
8 | CC(=O)O[C@H]1C(=O)[C@@]2(C)[C@H]([C@H](OC(=O)c3ccccc3)[C@]3(O)C[C@H](OC(=O)[C@H](O)[C@@H](NC(=O)c4ccccc4)c4ccccc4)C(C)=C1C3(C)C)[C@]1(OC(C)=O)CO[C@@H]1C[C@@H]2O [Paclitaxel (Taxol)] | 0.806 | 0.808 | 0.794 | 0.778 | 0.955 | 0.969 | 0.977 | 0.983 | 0.943 | 0.957 | 0.965 | 0.967 | 0.949 | 0.962 | 0.969 | 0.972 | 0.818 | 0.846 | 0.866 | 0.883 | 0.955 | 0.97 | 0.979 | 0.986 | 0.961 | 0.977 | 0.983 | 0.986 | 0.968 | 0.979 |  | 

From the supplement of paper PMC6897291
